Data from PubChem BioAssay (Tox21).
Inconclusive results are not listed. Where a call stands in place of a potency, no number is given. Unmarked numbers belong to inactive results. Active and inactive are the calls of the source. Unless noted, the call rests on the fitted dose curve; in most records, active means well fitted curve in the direction sought with a large enough effect in the repeat runs; inconclusive means weak or mixed curves; inactive means no such curve, though single readings can be large; an effect the other way counts as inactive or inconclusive.

Assays:
[1] = target: Aryl hydrocarbon receptor (Homo sapiens) (UniProt P35869); experiment: qHTS assay to identify small molecule that activate the aryl hydrocarbon receptor (AhR) signaling pathway (AID 743085); further: nearly all actives have a fitted effect of over 15% in size; further: potency means the concentration at half of the fitted maximal effect;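 on activation: HG2L7.5c1 human HepG2 liver cells with stably integrated DRE-driven firefly reporter; series mostly up to about 70 µM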
Method in brief: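 Luminescence read-out: ONE-Glo reagent, 30 min at room temperature, in HG2L7.5c1 HepG2 reporter cells treated 24 h at 37C. Viability was measured beforehand by CellTiter-Fluor fluorescence after 30 min at 37C.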

[2] = qHTS assay to identify small molecule that activate the aryl hydrocarbon receptor (AhR) signaling pathway - cell viability counter screen (AID 743086);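 further: HepG2 liver cells carrying the AhR DRE luciferase reporter; series mostly up to about 70 µM; nearly all actives have a fitted effect of over 45% in size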
Method in brief: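 Cytotoxicity counter screen: CellTiter-Fluor signal (30 min, 37 C) in 4000 HepG2 cells/well carrying the DRE-luciferase reporter, following 24 h compound exposure at 37 C.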

[3] = target: Peroxisome proliferator-activated receptor gamma (Homo sapiens) (UniProt P37231); experiment: qHTS assay to identify small molecule antagonists of the peroxisome proliferator-activated receptor gamma (PPARg) signaling pathway (AID 743191; calls by dose curve; further: series mostly up to about 63 µM; nearly all actives have a fitted effect of over 30% in size)
Method in brief: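 Beta-lactamase reporter under UAS control in HEK293H PPARg-bla cells; compound treatment 17 h at 37C. Read-out: fluorescence intensity after 1 h room-temperature incubation with LiveBLAzer B/G FRET substrate.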

[4] = qHTS assay to identify small molecule antagonists of the peroxisome proliferator-activated receptor gamma (PPARg) signaling pathway - cell viability counter screen (AID 743194); further: nearly all actives have a fitted effect of over 55% in size
Method in brief: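 Viability was measured as CellTiter-Glo luminescence in GeneBLAzer PPARg UAS-bla HEK293H cells. These cells had been exposed 17 h at 37 C to compounds together with rosiglitazone at 50 nM final, with the beta-lactamase readout taken in the same wells.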

[5] = qHTS assay for small molecule agonists of the antioxidant response element (ARE) signaling pathway (AID 743202; active means well fitted activation curve with a large enough effect in the signal ratio in the repeat runs, not every such curve was filed as active; the % refers to the signal ratio)
Method in brief: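 After 16 hours of compound treatment at 37 C, HepG2 cells with a stably integrated ARE-driven beta-lactamase reporter were loaded 2 hours at room temperature with LiveBLAzer B/G FRET substrate and fluorescence intensity measured.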

[6] = qHTS assay for small molecule agonists of the antioxidant response element (ARE) signaling pathway - cell viability counter screen (AID 743203; calls by dose curve; further: nearly all actives have a fitted effect of over 55% in size)
Method in brief: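 Parallel cytotoxicity read-out for the ARE-bla screen: HepG2 reporter cells, 16 hrs with compounds, then CellTiter-Glo luminescence.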

[7] = qHTS assay for small molecule activators of the heat shock response signaling pathway - cell viability counter screen (AID 743209); further: nearly all actives have a fitted effect of over 50% in size
Method in brief: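 To flag cytotoxic compounds, HSE-bla HeLa cells plated at 1500 cells/well were dosed for 5 h at 37 C, followed by the reporter FRET read and then CellTiter-Glo, with luminescence recorded 30 min after reagent addition.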

[8] = qHTS assay for small molecule activators of the heat shock response signaling pathway (AID 743210; active means well fitted activation curve with a large enough effect in the signal ratio in the repeat runs, with a control signal flat, not every such curve was filed as active; the % refers to the signal ratio; further: series mostly up to about 63 µM)
Method in brief: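 Compound exposure lasted 5 h at 37 C in HeLa cells carrying a heat-shock-element-driven beta-lactamase reporter. Read-out: fluorescence intensity after 2.5 h room-temperature loading with LiveBLAzer B/G FRET substrate.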

[9] = qHTS assay to identify small molecule agonists of the peroxisome proliferator-activated receptor delta (PPARd) signaling pathway - cell viability counter screen (AID 743211); further: nearly all actives have a fitted effect of over 55% in size
Method in brief: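 Read-out: CellTiter-Glo luminescence, 30 min RT, measured in the same wells as the beta-lactamase reporter. Cells: GeneBLAzer PPAR delta UAS-bla HEK293H, 3000 cells/well, compound exposure 17 h at 37C.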

[10] = target: Peroxisome proliferator-activated receptor gamma (Homo sapiens) (UniProt P37231); experiment: qHTS assay to identify small molecule agonists of the peroxisome proliferator-activated receptor gamma (PPARg) signaling pathway (AID 743094; active means well fitted activation curve with a large enough effect in the signal ratio in the repeat runs, not every such curve was filed as active; the % refers to the signal ratio)
Method in brief: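 Fluorescence-based beta-lactamase readout in HEK293H PPARg UAS-bla cells after 17 h compound exposure (37C) and 1 h B/G FRET substrate incubation at room temperature.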

Chain of Aryl hydrocarbon receptor (Homo sapiens) (P35869 whole entry, looked up): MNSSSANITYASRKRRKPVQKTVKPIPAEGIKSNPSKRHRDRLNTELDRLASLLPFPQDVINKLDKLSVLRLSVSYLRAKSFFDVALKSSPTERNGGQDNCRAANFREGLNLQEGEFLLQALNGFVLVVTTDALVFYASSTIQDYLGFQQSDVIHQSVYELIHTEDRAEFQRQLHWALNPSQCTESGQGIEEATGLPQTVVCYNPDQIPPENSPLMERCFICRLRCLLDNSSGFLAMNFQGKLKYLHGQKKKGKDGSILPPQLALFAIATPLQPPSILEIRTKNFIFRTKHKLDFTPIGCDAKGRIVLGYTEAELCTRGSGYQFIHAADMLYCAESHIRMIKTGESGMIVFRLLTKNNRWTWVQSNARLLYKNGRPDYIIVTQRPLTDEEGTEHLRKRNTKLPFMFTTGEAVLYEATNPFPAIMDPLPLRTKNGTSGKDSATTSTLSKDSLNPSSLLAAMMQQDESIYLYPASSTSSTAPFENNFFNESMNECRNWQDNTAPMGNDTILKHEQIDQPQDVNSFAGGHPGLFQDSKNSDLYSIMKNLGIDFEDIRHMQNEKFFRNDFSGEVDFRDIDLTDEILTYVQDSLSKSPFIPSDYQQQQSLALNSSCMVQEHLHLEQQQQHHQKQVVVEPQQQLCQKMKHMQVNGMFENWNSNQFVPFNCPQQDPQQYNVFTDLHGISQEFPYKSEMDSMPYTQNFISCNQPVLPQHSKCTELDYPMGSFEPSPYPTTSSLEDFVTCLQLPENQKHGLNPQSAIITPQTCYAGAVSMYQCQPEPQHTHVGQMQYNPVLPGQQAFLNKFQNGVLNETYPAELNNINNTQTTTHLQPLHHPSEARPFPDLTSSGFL
Chain of Peroxisome proliferator-activated receptor gamma (Homo sapiens) (P37231 whole entry, looked up): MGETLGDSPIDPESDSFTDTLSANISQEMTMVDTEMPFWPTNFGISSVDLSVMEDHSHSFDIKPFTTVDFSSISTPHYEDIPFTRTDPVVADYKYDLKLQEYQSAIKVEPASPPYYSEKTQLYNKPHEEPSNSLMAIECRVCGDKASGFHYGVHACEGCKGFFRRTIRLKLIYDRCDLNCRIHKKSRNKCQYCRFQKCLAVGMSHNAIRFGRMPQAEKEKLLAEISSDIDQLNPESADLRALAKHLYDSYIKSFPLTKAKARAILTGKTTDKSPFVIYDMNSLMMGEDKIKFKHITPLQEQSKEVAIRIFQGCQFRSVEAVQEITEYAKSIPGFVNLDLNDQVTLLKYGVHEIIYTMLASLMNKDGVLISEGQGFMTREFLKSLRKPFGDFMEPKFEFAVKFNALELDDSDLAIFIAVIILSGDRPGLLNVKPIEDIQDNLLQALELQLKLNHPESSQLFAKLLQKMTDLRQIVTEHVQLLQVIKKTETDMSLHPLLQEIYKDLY

In the case of CN1CCC(=C2c3ccccc3CCc3cccnc32)CC1, the Potency [1] is reported as “inactive”, the Potency [2] is reported as “inactive” and the Potency [3] is reported as “inactive”. For the same molecule, the outcome [4] was “inactive”, the Potency [5] was “inactive” and the outcome [6] was “inactive”. For the same molecule, the outcome [7] was “inactive”, the outcome [8] was “inactive” and the outcome [9] was “inactive”.
With C=COCC1CCC(COC=C)CC1 (stereo unspecified) the Potency [1] was “inactive”, the Potency [2] was “inactive” and the Potency [10] was “inactive”. The Potency [5] was “inactive”, the outcome [6] was “inactive” and the outcome [7] was “inactive”. For the same molecule, the outcome [9] was “inactive”.
In the case of CC(=O)C1CCCCC1=O (stereo unspecified), the Potency [1] is reported as “inactive”, the Potency [10] is reported as “inactive” and the Potency [3] is reported as “inactive”. The outcome [4] was “inactive”, the Potency [5] was “inactive” and the outcome [6] was “inactive”. The outcome [7] was “inactive”, the outcome [8] was “inactive” and the outcome [9] was “inactive”.
With Cc1c(N)c(=O)n(-c2ccccc2)n1C the Potency [1] was “inactive”, the Potency [2] was “inactive” and the outcome [4] was “inactive”. The outcome [6] was “inactive”, the outcome [7] was “inactive” and the outcome [9] was “inactive”.
For CN1[C@@H]2CC[C@H]1CC(OC(=O)C(O)c1ccccc1)C2 (stereo partly specified), the Potency [1] was “inactive”, the Potency [10] was “inactive” and the Potency [3] was “inactive”. The outcome [4] was “inactive”, the Potency [5] was “inactive” and the outcome [6] was “inactive”. The outcome [8] was “inactive” and the outcome [9] was “inactive”.
In the case of c1ccc2sc(SN3CCOCC3)nc2c1, the Potency [1] is reported as 23.7 µM (active), the Potency [2] is reported as “inactive” and the Potency [3] is reported as “inactive”. For the same molecule, the outcome [4] was “inactive”, the Potency [5] was “inactive” and the outcome [6] was “inactive”. For the same molecule, the outcome [7] was “inactive”, the outcome [8] was “inactive” and the outcome [9] was “inactive”.
With CC[N+](CC)(CC)CCOc1cccc(OCC[N+](CC)(CC)CC)c1OCC[N+](CC)(CC)CC the Potency [1] was “inactive”, the Potency [2] was “inactive” and the outcome [4] was “inactive”. The Potency [5] was “inactive”, the outcome [6] was “inactive” and the outcome [7] was “inactive”. The outcome [9] was “inactive”.
For CC(CO)(CO)[N+](=O)[O-], the Potency [1] was “inactive”, the Potency [10] was “inactive” and the Potency [3] was “inactive”. The outcome [4] was “inactive”, the Potency [5] was “inactive” and the outcome [6] was “inactive”. For the same molecule, the outcome [7] was “inactive” and the outcome [9] was “inactive”.
With C[C@H]1C[C@H]2[C@@H]3CCC4=CC(=O)C=C[C@]4(C)[C@H]3C(=O)C[C@]2(C)[C@@]1(O)C(=O)CO the Potency [1] was “inactive”, the Potency [10] was “inactive” and the Potency [3] was “inactive”. The Potency [5] was “inactive”, the outcome [6] was “inactive” and the outcome [7] was “inactive”. The outcome [9] was “inactive”.
For Cc1ccnc(NS(=O)(=O)c2ccc(N)cc2)n1, the Potency [2] was “inactive”, the Potency [10] was “inactive” and the Potency [3] was “inactive”. The outcome [4] was “inactive”, the Potency [5] was “inactive” and the outcome [6] was “inactive”. The outcome [7] was “inactive” and the outcome [9] was “inactive”.
With C1CCC2=NCCCN2CC1 the Potency [1] was “inactive”, the outcome [4] was “inactive” and the outcome [6] was “inactive”. For the same molecule, the outcome [7] was “inactive” and the outcome [8] was “inactive”.
In the case of [Ca+2], the Potency [1] is reported as “inactive”, the Potency [10] is reported as “inactive” and the Potency [3] is reported as “inactive”. For the same molecule, the outcome [4] was “inactive”, the outcome [6] was “inactive” and the outcome [8] was “inactive”. For the same molecule, the outcome [9] was “inactive”.
With Cc1nc2ccc(CN(C)c3ccc(C(=O)N[C@@H](CCC(=O)O)C(=O)O)s3)cc2c(=O)[nH]1 the Potency [1] was “inactive”, the Potency [10] was “inactive” and the Potency [3] was “inactive”. For the same molecule, the Potency [5] was “inactive”, the outcome [6] was “inactive” and the outcome [9] was “inactive”.
In the case of CCCCOCCOC(=O)CCCCCCCCC(=O)OCCOCCCC, the Potency [1] is reported as “inactive”, the Potency [10] is reported as “inactive” and the Potency [3] is reported as “inactive”. The Potency [5] was “inactive”, the outcome [6] was “inactive” and the outcome [7] was “inactive”. For the same molecule, the outcome [8] was “inactive” and the outcome [9] was “inactive”.
In the case of Cc1ccc(-c2ncc(Cl)cc2-c2ccc(S(C)(=O)=O)cc2)cn1, the Potency [1] is reported as “inactive”, the Potency [10] is reported as “inactive” and the Potency [3] is reported as “inactive”. The outcome [4] was “inactive”, the Potency [5] was “inactive” and the outcome [6] was “inactive”. The outcome [9] was “inactive”.
